# Source: the supplement of paper PMC6555819
# Assays:
# Assay in all cases: PBM binding z-score (relative to random genomic background probes); higher = stronger binding; sequences stand for … in GC…GCGATTGACAGCGTAGAATGAAGG
# [1] = system: FXR:RXRa (NR concentration 270 nM, RXRa partner concentration 90 nM)
# In short: (§1)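 On custom Agilent 4×180K arrays, double-stranded probes with 34-nt variable regions carried direct-repeat seeds, single-nucleotide variants, half-site ablations or random human genomic background. Ligand-free nuclear receptor dimers were applied for 1 h, and binding was read with antibodies against each partner (one per run). Binding z-scores come from regression-normalized fluorescence, with the random background probes as reference.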
# [2] = system: LXRa:RXRa (NR concentration 270 nM, RXRa partner concentration 90 nM)
# In short: as §1
# [3] = system: LXRa homodimer (NR concentration 270 nM)
# In short: as §1
# [4] = system: LXRb:RXRa (NR concentration 270 nM, RXRa partner concentration 90 nM)
# In short: as §1
# [5] = system: LXRb homodimer (NR concentration 270 nM)
# In short: as §1
# [6] = system: PPARa:RXRa (NR concentration 270 nM, RXRa partner concentration 90 nM)
# In short: as §1
# [7] = system: PPARg:RXRa (NR concentration 180 nM, RXRa partner concentration 90 nM)
# In short: as §1
# [8] = system: PPARg:RXRa 270nM:90nM, anti-RXR (NR concentration 270 nM, RXRa partner concentration 90 nM)
# In short: as §1
# [9] = system: PPARg:RXRa 30nM:10nM, anti-RXR (NR concentration 30 nM, RXRa partner concentration 10 nM)
# In short: as §1
# [10] = system: PPARg:RXRa 90nM:30nM, anti-RXR (NR concentration 90 nM, RXRa partner concentration 30 nM)
# In short: as §1
# [11] = system: PPARg:RXRa DBDmut IVT, anti-RXR (DBD mutation: RXRa K156A/R161A, NR concentration 270 nM, RXRa partner concentration 90 nM)
# In short: as §1
# [12] = system: PPARg:RXRa IVT, anti-PPARg (NR concentration 270 nM, RXRa partner concentration 90 nM)
# In short: as §1
# [13] = system: PPARg DBDmut:RXRa IVT, anti-PPARg (DBD mutation: PPARg1 K132A/R137A, NR concentration 270 nM, RXRa partner concentration 90 nM)
# In short: as §1
# [14] = system: PPARg DBDmut IVT, anti-PPARg (DBD mutation: PPARg1 K132A/R137A, NR concentration 270 nM)
# In short: as §1
# [15] = system: PPARg homodimer (NR concentration 180 nM)
# In short: as §1
# [16] = system: PXR:RXRa (NR concentration 270 nM, RXRa partner concentration 90 nM)
# In short: as §1
# [17] = system: PXR homodimer (NR concentration 270 nM)
# In short: as §1
# [18] = system: RARa:RXR (NR concentration 270 nM, RXRa partner concentration 90 nM)
# In short: as §1
# [19] = system: RARa homodimer (NR concentration 270 nM)
# In short: as §1
# [20] = system: RARb:RXRa (NR concentration 270 nM, RXRa partner concentration 90 nM)
# In short: as §1
Sequence,PBM binding z-score [1],PBM binding z-score [2],PBM binding z-score [3],PBM binding z-score [4],PBM binding z-score [5],PBM binding z-score [6],PBM binding z-score [7],PBM binding z-score [8],PBM binding z-score [9],PBM binding z-score [10],PBM binding z-score [11],PBM binding z-score [12],PBM binding z-score [13],PBM binding z-score [14],PBM binding z-score [15],PBM binding z-score [16],PBM binding z-score [17],PBM binding z-score [18],PBM binding z-score [19],PBM binding z-score [20]
ATCTAAAGGTCGACGAGGTGAGTATACACCGTTT,4.77,4.07,0.832,3.04,0.727,4.38,3.31,3.51,1.21,2.67,0.916,2.35,0.97,0.877,1.81,3.26,0.284,3.76,1.29,3.91
CGTCAAAGTTCAACTAAGGTAACGTAGAGCACGC,7.03,5.95,4.18,4.04,1.71,5.1,5.31,5.6,2.54,4.47,0.564,2.32,0.885,0.785,3.17,5.54,3.81,4.57,1.67,5.24
TCATATAGGTAAATGCTAGGTGAAAGGCCGATCT,0.626,1.07,0.239,0.994,0.0512,1.93,1.81,3.17,3.62,3.95,3.92,2.61,1.09,0.912,1.13,0.776,0.428,1.1,1.3,0.655
TATACAGGGTCAAAGGCCAGATTACGAATGTCGA,7.37,6.22,2.78,4.95,2.24,6.15,8,7.46,5.15,7.09,2.17,4.84,2.19,3.09,2.87,4.54,0.853,6.01,1.67,4.43
CAAACTAGGTCAACGGAAGGTCAAAGTCCGCATG,6.1,5.99,5.99,5.09,1.55,5.74,9.03,7.24,5.66,7.49,8.48,8.61,4.8,2.05,7.1,5.74,2.3,7.48,2.65,5.04
CAGACTAGGTCAAGGTCAAAGTCGGTTTGTGCCA,6.13,5.42,3.5,4.36,0.864,5.62,7.72,7.03,5.17,6.78,7.69,7.9,3.1,0.467,3.79,5.16,1.76,5.07,1.4,5.05
ACTAGCAGGCCAAGTTTGGGTGACTCAAACAAAG,-0.397,-0.73,-0.818,-0.554,-0.715,-0.036,-0.341,-0.319,-0.347,-0.213,0.661,0.765,-1.13,-1.09,-0.815,-0.475,-0.715,-0.198,-0.374,0.418
GCTCGGAGGACAAGGTCAGAGTTTTGTCCGTAGA,1.98,1.71,-0.00501,1.56,-0.35,2.42,0.985,1.89,-0.291,0.859,0.207,0.996,-0.873,-1.18,0.43,1.95,0.373,2.23,-0.47,3.46
GCATATAGGTAAAACAAGGTGAAAGTCCGATTGT,1.15,2.03,-0.3,0.461,-0.664,1.96,1.32,1.69,0.57,1.14,3.96,3.34,0.889,0.508,0.332,0.851,-0.261,1.85,-0.0924,0.432
CGGACTGGGGCAGAAAGGTTACCATACCATCCGG,0.574,0.739,-0.05,1.25,-0.31,2.7,2.62,3.46,1.89,2.62,3.24,4.12,-0.341,-0.159,1.44,1.41,0.0628,1.82,0.413,2.12
GGAACGAGGGCAAGTTGAAAGCAGAGTTTGATGG,0.833,0.231,-0.173,0.237,-0.789,1.94,1.02,1.12,0.000931,0.87,3.88,2.91,-0.0232,-0.635,0.201,0.652,0.377,0.519,-0.328,2.53
ATCTCTCGGTAAAGTTCAGTGAAAGATCGATAGA,1.03,1.46,1.39,1.3,1.34,1.6,1.08,2.68,1.12,2.32,0.0239,0.915,0.801,1.45,1.63,2.11,1.75,1.59,1.08,2.84
ACTATTAGTTGAGACGAGGGCAACAGATAGGTTG,0.212,-0.0273,-0.073,0.0186,0.272,0.442,0.846,-0.171,0.0997,-0.129,0.565,0.556,0.565,1.23,0.704,1.13,0.384,0.971,0.692,0.75
CAAACTAGGTAACCGGAAGGTCAAAGTCCGCATG,4.07,3.94,3.88,3.43,0.672,4.48,4.83,4.98,2.22,4.2,6.68,6.36,1.05,1.34,3.53,3.95,1.57,4.88,1.78,3.35
